For five compounds, composite z-score, composite Z-score and z-score results are on record in PubChem BioAssay.

The source made the active and inactive calls.

Test [1] has as its target Albumin (Bos taurus) (UniProt P02769). In words: compounds binding labelled BSA control protein – biochemical, small-molecule microarray, Alexa647 label, 635/667 nm fluorescence, artefact control for SMM control protein annotation, profiling panel (AID 1118).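 Note: score merges 667 nm emission intensity and signal-to-noise per printed compound spot.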 Particulars: BSA-A647 binding, fluorescence 635 nm, higher = more signal.
Test [2] is described as follows: probe aXIP binding to arrayed compounds – biochemical, NeuroSMM set, 635/667 nm fluorescence, primary screen (AID 1119).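 Note: probe is the protein aXip251-270 applied at 1 µg/mL to compound-printed slides; binding of probe to printed compounds measured as 667 nm fluorescence plus signal to noise.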 Particulars: small-molecule microarray, higher = more signal, called active from +8 up or from −8 down.
Test [3] can be described thus: probe aNOTCH3 binding on compound microarray – biochemical, small-molecule microarray, 635/667 nm fluorescence, primary screen (AID 1120).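 Note: probe is a biotin-tagged antibody raised against NOTCH3 rather than NOTCH3 protein; score merges spot fluorescence near 667 nm with spot signal to noise.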 Particulars: higher = more signal.
Test [4] in a line: probe aNOTCH2 binding on compound microarray – biochemical, small-molecule microarray, 635/667 nm fluorescence, primary screen (AID 1121).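 Note: score merges feature fluorescence read at 667 nm with its signal to noise.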 The following applies: higher = more signal.
Test [5] deals with Carbonic anhydrase 2 (Homo sapiens) (UniProt P00918). In words: compounds binding carbonic anhydrase 2 – biochemical, small-molecule microarray, Alexa647-labelled CAII, profiling panel (AID 1122). The following applies: CAII-A647 binding fluorescence, higher = more signal.
Test [6] in a line: COS7 lysate on small-molecule microarray, probe aHis, 635 nm (AID 1123).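 Note: z-score combines 667nm fluorescence intensity with signal-to-noise per printed compound spot.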 The following applies: COS7 cell lysate, fluorescence, higher = more signal.
The nature of test [7]: probe aLAP1 signal on lysate-treated microarray – cell lysate, small-molecule microarray, COS7 lysate, primary screen (AID 1124).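 Note: lysate comes from COS7 cells expressing LAP1 and is applied at 0.3 µg/mL; score merges spot fluorescence near 667 nm with signal-to-noise over triplicate slides.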 Particulars: probe aLAP1, fluorescence, higher = more signal.
For test [8], the system named is Sam68 (KHDRBS1). In words: compounds binding KHDRBS1 protein – biochemical, small-molecule microarray, 635 nm fluorescence, primary screen (AID 1125).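 Note: score merges 667 nm channel intensity with signal to noise over triplicate slides.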 The following applies: higher = more signal.
Test [9] has as its system Chordin-like protein 2 (CHRDL2). The test can be described thus: compounds binding chordin-like 2 – biochemical, small-molecule microarray, 635 nm fluorescence, primary screen (AID 1126).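 Note: printed compound slides probed with Chrdl2 protein at 4 µg/mL for 1 h at 4 C; score merges 667 nm emission intensity with signal to noise over three replicate slides.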 Particulars: fluorescence 635 nm, higher = more signal.
For test [10], the target named is Concanavalin-A (Canavalia ensiformis) (UniProt P02866). The test can be described thus: compounds binding concanavalin A lectin – biochemical, small-molecule microarray, Alexa647 label, 635 nm, artefact control for SMM control protein annotation, primary screen (AID 1127).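 Note: z combines 667 nm emission intensity with signal-to-noise across three replicate slides.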 The following applies: ConA-A647 binding fluorescence, higher = more signal.
Concanavalin-A (Canavalia ensiformis), sequence (P02866 whole entry, looked up): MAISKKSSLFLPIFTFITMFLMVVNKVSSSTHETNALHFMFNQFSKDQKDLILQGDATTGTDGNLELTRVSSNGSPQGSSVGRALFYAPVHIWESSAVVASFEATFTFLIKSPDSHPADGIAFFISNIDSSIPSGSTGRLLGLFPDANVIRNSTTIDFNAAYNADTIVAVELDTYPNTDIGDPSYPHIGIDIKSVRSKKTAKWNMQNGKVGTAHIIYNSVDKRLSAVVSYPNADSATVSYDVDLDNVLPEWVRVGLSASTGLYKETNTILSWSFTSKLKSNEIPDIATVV
Test [11] is described as follows: compounds binding Alexa647 anti-His antibody – biochemical, small-molecule microarray, 635 nm fluorescence, artefact control for SMM control protein annotation, primary screen (AID 1128).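 Note: score merges feature fluorescence with signal-to-noise for each printed compound spot.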 The following applies: higher = more signal.
The subject of test [12] is Human papillomavirus type 1a E7 protein (residues 1-88). In words: HPV1a E7 small-molecule binders, primary screen, biochemical, small-molecule microarray, residues 1-88, 635 nm (AID 1129). The following applies: small-molecule microarray binding, fluorescence 635 nm; higher = more signal.
The target in test [13] is Focal adhesion kinase 1 (Homo sapiens) (UniProt Q05397). The test can be described thus: PTK2 protein binding on printed compound slides – biochemical, small-molecule microarray, 635/667 nm fluorescence, BSA, DTT, primary screen (AID 1130).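 Note: composite of spot emission at 667 nm and signal to noise over triplicate slides.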 Particulars: 635 nm fluorescence, higher = more signal.
Focal adhesion kinase 1 (Homo sapiens), sequence (Q05397 whole entry, looked up): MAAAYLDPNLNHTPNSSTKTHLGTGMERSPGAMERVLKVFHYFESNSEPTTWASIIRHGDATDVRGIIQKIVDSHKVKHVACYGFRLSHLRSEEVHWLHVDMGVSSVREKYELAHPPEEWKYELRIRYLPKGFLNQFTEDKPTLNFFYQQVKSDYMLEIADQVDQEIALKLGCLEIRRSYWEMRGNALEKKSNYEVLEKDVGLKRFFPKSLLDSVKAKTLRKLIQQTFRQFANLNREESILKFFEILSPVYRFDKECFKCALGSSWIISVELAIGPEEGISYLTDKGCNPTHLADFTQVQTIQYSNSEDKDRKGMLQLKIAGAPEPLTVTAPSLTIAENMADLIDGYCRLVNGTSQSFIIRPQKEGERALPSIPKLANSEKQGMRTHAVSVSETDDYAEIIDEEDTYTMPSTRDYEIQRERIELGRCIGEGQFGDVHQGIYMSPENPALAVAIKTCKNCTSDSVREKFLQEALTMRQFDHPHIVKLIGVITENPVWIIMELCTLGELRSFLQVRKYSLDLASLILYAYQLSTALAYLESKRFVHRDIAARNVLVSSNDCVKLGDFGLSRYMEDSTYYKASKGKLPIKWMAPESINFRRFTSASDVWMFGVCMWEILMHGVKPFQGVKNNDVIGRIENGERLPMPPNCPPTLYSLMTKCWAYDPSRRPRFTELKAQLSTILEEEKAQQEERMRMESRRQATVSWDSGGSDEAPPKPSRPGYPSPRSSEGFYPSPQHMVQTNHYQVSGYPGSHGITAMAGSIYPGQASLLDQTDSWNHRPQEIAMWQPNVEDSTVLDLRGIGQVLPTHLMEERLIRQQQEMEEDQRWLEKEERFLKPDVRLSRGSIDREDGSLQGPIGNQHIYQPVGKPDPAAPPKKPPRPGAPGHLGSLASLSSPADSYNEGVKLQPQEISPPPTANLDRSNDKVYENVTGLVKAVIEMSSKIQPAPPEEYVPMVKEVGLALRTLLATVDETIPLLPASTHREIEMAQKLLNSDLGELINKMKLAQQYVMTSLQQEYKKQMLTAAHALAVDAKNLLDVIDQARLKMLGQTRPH
Test [14] concerns Fibrinogen (Alexa647-labelled). In words: Alexa647-fibrinogen binding to printed small molecules – biochemical, small-molecule microarray, 635/667 nm fluorescence, artefact control for SMM control-protein annotation, profiling panel (AID 1131).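 Note: z-score merges 667 nm fluorescence with per-spot signal-to-noise over triplicate slides.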 Particulars: fibrinogen-A647 binding fluorescence, higher = more signal.
The target in test [15] is Follistatin (Homo sapiens) (UniProt P19883). The test can be described thus: FST protein binding to printed compounds – biochemical, small-molecule microarray, 635/667 nm fluorescence, primary screen (AID 1132). The following applies: 635 nm fluorescence, higher = more signal.
Follistatin (Homo sapiens), sequence (P19883 whole entry, looked up): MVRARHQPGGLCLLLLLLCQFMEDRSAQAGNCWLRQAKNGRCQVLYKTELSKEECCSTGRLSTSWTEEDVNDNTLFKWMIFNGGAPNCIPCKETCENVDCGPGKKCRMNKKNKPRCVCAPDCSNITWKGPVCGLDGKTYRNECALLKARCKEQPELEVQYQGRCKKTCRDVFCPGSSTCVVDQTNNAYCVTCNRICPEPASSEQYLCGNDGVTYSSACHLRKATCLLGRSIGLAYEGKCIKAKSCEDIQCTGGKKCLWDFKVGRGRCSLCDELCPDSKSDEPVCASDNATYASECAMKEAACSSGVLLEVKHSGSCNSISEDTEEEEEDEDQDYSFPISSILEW
Test [16] addresses Fibroblast growth factor 2 (Homo sapiens) (UniProt P09038). In words: basic fibroblast growth factor binding to printed compounds – biochemical, small-molecule microarray, 635/667 nm fluorescence, primary screen (AID 1133). The following applies: FGF2, fluorescence 635/667, higher = more signal.
A short description of test [17]: JC-1 mitochondrial potential readout, lung cancer cells – cell-based, A549, JC-1 fluorescence, basal, 24 h, 100 nL, profiling panel (AID 1138).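 Note: A549 lung adenocarcinoma cells under basal conditions with no added stimulus; test concentration not given here.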 Particulars: higher = more signal.
Test [18] deals with Lefty1. The test can be described thus: Lefty1 protein binding to printed compounds – biochemical, small-molecule microarray, 635/667 nm fluorescence, primary screen (AID 1139). The following applies: fluorescence 635/667, higher = more signal.
The subject of test [19] is wheat germ agglutinin (Triticum aestivum), Alexa647-labelled. The test can be described thus: Alexa647-WGA lectin binding to printed small molecules – biochemical, small-molecule microarray, 635/667 nm fluorescence, artefact control for SMM control-protein annotation, profiling panel (AID 1140).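 Note: score merges 667 nm feature emission with signal to noise over triplicate slides.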 The following applies: WGA-A647 binding, 635 nm fluorescence, higher = more signal.

For test [20], the target named is Luciferin 4-monooxygenase (Photinus pyralis) (UniProt P08659). In words: inhibition of purified Photinus pyralis luciferase – biochemical, luminescence, purified enzyme, 2006 set, primary screen (AID 1141).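 Note: cell-free assay with purified firefly luciferase at 100 ng per well in PBS; test concentration not given here.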 Particulars: purified firefly luciferase, SteadyGlo luminescence, 30 min; higher = more signal, called active from +8 up or from −8 down.
Luciferin 4-monooxygenase (Photinus pyralis), sequence (P08659 whole entry, looked up): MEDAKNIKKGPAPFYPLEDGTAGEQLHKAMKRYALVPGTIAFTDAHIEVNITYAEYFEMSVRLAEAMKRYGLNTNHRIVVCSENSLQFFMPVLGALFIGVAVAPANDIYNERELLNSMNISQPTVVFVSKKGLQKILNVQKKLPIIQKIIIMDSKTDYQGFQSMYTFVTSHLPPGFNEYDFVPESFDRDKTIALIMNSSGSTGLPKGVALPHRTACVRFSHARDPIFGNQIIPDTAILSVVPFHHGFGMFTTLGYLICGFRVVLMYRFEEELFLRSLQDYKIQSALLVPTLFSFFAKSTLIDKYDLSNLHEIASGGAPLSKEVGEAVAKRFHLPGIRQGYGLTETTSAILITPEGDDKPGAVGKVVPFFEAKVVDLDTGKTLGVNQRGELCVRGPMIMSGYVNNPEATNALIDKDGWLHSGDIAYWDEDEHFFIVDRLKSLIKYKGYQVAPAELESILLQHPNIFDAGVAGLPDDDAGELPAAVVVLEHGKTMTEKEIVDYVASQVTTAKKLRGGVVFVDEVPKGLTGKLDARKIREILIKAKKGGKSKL

Albumin (Bos taurus), sequence (P02769 whole entry, looked up): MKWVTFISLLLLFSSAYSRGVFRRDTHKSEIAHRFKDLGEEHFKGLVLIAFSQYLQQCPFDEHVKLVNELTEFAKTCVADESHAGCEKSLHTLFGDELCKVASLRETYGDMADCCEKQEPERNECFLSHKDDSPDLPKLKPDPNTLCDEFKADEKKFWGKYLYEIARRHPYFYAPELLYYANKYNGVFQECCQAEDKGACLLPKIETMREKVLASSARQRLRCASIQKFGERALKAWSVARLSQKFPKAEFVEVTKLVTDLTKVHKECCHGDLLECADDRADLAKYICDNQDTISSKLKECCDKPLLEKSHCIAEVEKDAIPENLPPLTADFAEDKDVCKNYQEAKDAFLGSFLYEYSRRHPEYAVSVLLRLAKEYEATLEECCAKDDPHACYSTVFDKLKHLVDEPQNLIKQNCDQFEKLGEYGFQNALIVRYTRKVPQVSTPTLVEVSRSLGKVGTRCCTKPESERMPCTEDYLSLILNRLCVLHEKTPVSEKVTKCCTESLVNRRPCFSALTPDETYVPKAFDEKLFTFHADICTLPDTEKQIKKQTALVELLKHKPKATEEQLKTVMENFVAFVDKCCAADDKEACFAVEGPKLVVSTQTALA
Fibroblast growth factor 2 (Homo sapiens), sequence (P09038 whole entry, looked up): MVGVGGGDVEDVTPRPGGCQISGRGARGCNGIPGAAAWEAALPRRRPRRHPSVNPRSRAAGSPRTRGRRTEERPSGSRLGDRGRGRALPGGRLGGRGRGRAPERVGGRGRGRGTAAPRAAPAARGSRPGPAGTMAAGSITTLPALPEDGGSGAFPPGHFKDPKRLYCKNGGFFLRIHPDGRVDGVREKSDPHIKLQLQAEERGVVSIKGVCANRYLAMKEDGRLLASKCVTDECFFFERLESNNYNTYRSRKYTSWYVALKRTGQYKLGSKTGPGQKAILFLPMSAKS

Consider `CO[C@H]1COC(=O)[C@H](C)COC(=O)CC=C[C@@H](C)[C@H](OC)COC(=O)CC=C[C@@H]1C`, for which the composite z-score in test [1] was -0.991; in test [3], -0.132; in [4], -0.164; in test [5] it was -0.405; in test [6], -0.602; in [7], -0.142. Besides, the composite z-score in [8] is -0.0288; in [9] it was 1.4; in test [10], 0.184; in [11], 0.0475; in [12] it was -0.774; in [13], -0.117. Besides, the composite z-score is -0.217 in [14]; 1.16 in test [15]; 1.41 in [16]; 1.15 in test [18]; -0.531 in test [19]. For the same compound, the composite Z-score in [2] is -0.222 (inactive). Besides, the z-score in test [17] was 1.11; in test [20], -1.59 (inactive).

Turning to `CCOC(=O)NN=C1C[C@@H](O)[C@@H](O)[C@@H]2[C@@H]3C(=O)N(C4CCCCC4)C(=O)[C@@H]3CC[C@H]12`, the composite z-score in [1] is 0.801; in test [3], 0.0242; in [4], -0.037; in [5], -0.0418; in test [6] it was 0.387; in test [7] it was 0.16. Moreover, the composite z-score in test [8] came out at 0.458; in [9], 0.0341; in test [10], 0.357; in test [11] it was 0.0946; in test [12] it was 0.832; in [13] it was 0.25. The composite z-score was determined as 0.657 in test [14]; 0.061 in test [15]; 0.0615 in test [16]; 0.78 in test [18]; 0.395 in test [19]. Further, in [2], the composite Z-score is -0.0662 (inactive). For the same compound, the z-score in test [17] is -1.13; in test [20] it was 0.63 (inactive).

On to `COCCOC(=O)N1C(=O)[C@@]2(c3cc(C#CC4(O)CCCCCC4)ccc31)[C@H](c1ccc(OCCO)cc1)N1[C@H](c3ccccc3)[C@H](c3ccccc3)OC(=O)[C@H]1[C@@H]2C(=O)NC[C@H](O)c1ccccc1`, for which the composite z-score in test [1] was 0.203; in [3], 0.0039; in [4], -0.115; in [5] it was 0.367; in [6], 1.71; in test [7], 0.288. Further, the composite z-score was 1.29 in [8]; -0.0516 in test [9]; 1.12 in test [10]; 1.67 in test [11]; 1.21 in test [12]; 0.184 in test [13]. The composite z-score in test [14] was 0.946; in test [15], 1.15; in test [16], 0.909; in test [18], 0.907; in [19], 0.784. For the same compound, in test [2], the composite Z-score was -0.317 (inactive). Also, the z-score is -1.52 in test [17] and -1.05 (inactive) in test [20].

As to `COc1ccc(O[C@H]2C=C[C@@H](c3ccccc3)O[C@@H]2CON=C[C@@H](C)[C@H](OCc2ccccc2)C(C)C)cc1`, the composite z-score is -0.136 in [1]; -0.245 in test [3]; -0.198 in [4]; -0.89 in test [5]; -0.53 in test [6]; -0.419 in test [7]. Besides, the composite z-score is -1.67 in test [8]; -0.163 in test [9]; -0.409 in [10]; 0.901 in test [11]; -1.26 in [12]; -0.302 in [13]. For the same compound, the composite z-score is -1.41 in test [14]; -0.675 in test [15]; -0.76 in test [16]; -0.214 in test [18]; 0.12 in [19]. Also, the composite Z-score in [2] is -0.236 (inactive). In addition, the z-score is 1.96 in test [17] and 0.0017 (inactive) in test [20].

Consider `CC(C)(C)N1C(=O)[C@H]2[C@H]3[C@H](O)[C@H](O)CC(=NO[C@@H]4O[C@H](CO)[C@@H](O)[C@H](O)[C@H]4O)[C@@H]3CC[C@H]2C1=O`, for which the composite z-score in [1] is -0.524; in test [3] it was -0.059; in test [4], -0.154; in test [5] it was 0.361; in test [6] it was 0.741; in test [7] it was 0.649. Further, the composite z-score in [8] is 1.24; in test [9], 1.07; in test [10] it was 0.0237; in [11], 1.14; in test [12] it was 1.08; in test [13] it was 1.04. In addition, the composite z-score in [14] worked out at 0.747; in [15], 1.09; in test [16] it was 0.762; in test [18] it was 1.13; in test [19], 0.398. Also, the composite Z-score in test [2] was 0.406 (inactive). For the same compound, the z-score in test [17] was -0.0208; in test [20] it was 0.0997 (inactive).
